Bioassay records: PubChem BioAssay, several laboratories
sEH inhibitor = soluble epoxide hydrolase (human) inhibition; P34913; recombinant human sEH enzymatic activity assay; inhibition, % at 2 µM; 91,000 tested, 0.34% active; AID 707; in the data active = inhibition above about 80%
Target sequence (P34913 whole entry, looked up): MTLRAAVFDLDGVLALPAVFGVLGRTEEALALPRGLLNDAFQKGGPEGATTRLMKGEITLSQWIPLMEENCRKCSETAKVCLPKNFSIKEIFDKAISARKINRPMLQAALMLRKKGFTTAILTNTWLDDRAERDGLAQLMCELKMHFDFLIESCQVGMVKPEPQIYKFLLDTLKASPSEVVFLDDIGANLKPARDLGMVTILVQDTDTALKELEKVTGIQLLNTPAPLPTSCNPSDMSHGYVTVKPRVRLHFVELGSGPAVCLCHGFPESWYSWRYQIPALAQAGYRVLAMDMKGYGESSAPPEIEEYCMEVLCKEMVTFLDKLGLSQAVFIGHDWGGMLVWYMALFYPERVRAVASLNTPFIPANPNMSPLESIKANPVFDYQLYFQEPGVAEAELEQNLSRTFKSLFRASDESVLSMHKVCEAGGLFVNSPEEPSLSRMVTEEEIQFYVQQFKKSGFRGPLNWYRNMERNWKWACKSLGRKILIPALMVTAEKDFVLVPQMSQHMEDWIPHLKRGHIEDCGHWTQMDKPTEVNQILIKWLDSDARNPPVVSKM
sEH act = soluble epoxide hydrolase (human) activation; P34913; purified human sEH enzymatic activity, activator screen; activation, % at 2 µM; 91,000 tested, 0.04% active; AID 717; in the data active = activation above about 37%
CYP2C9 inh = blocks human cytochrome P450 2C9. CYP2C9 Supersomes, luciferin-H conversion, luminescence. 96,000 tested, 20% active. inhibition, % at 5 µM. AID 777;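 active = blocking of liver enzyme CYP2C9 beyond about 50% at 5 µM, limit read from the data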
CYP2C19 act = activators of human cytochrome P450 2C19 | recombinant CYP2C19, luciferin-H EGE luminescence; active compounds read high; 0 = fully inhibited enzyme, 1 = untreated enzyme | activation factor at 5 µM | 96,000 tested, under 10 active | AID 1025;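 active = activation factor of at least 2 at 5 µM in the primary screen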;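 note: 0 = wells with 2.5 mM tranylcypromine and 1 = vehicle-only wells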
CYP2C19 inh = inhibitors of human CYP2C19; CYP2C19 Supersomes, luciferin-H EGE luminescence, 30 min; inhibition, % at 5 µM; P33261; 96,000 tested, 21% active; AID 778;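 active = CYP2C19 inhibition above a set limit at 5 µM in the primary screen, cut at about 50% in these data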;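 note: plate controls were negative control wells for no effect and 2.5 mM tranylcypromine positive control for full effect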
CYP2C9 act = CYP2C9 (human) activation; P11712; recombinant CYP2C9, luciferin-H conversion, luminescence; active compounds read high; factor 1 = untreated enzyme, 0 = blocked; activation factor at 5 µM; 96,000 tested, 1.4% active; AID 1024;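 active = activation factor of 2 or more for CYP2C9 at a 5 µM dose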;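 note: 0 = sulfaphenazole-blocked wells and 1 = vehicle-only wells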
Active calls of the source: *; . = no result given. Rows were chosen to be rich in hits. Some 27% of all compounds tested hit in one or more screens of this group.

SMILES | sEH inhibitor | sEH act | CYP2C9 inh | CYP2C19 act | CYP2C19 inh | CYP2C9 act
Cc1ccc2c(c1)N(C(=O)NC1CCCCC1)C(C)(C)CC2C (centres undefined) | 43.2 | -43.8 | 33.3 | 0.3 | 71.6* | 0.7
Cc1ccsc1C(=O)Nc1ccccc1N1CCOCC1 | -9.0 | 12.0 | -11.0 | 0.9 | 7.1 | 1.1
Cc1ccc(CNC(=O)CSc2nc3ccsc3c(=O)n2NC(=O)c2ccccc2)cc1 | -13.7 | 13.3 | 63.5* | 1 | 4.1 | 0.4
CN(C)/C=N/c1nc2ccc3c(c2s1)CCCC3 | 4.4 | -5.1 | 7.5 | 0.2 | 81.4* | 0.9
COc1cccc(-c2nc(CSCC(=O)NCC3CCCO3)c(C)o2)c1 (centres undefined) | -19.7 | 20.4 | 16.5 | 0.9 | 11.5 | 0.8
O=C(NCc1ccccc1)C(c1ccccc1)N(Cc1ccc2c(c1)OCO2)C(=O)Cc1cccs1 (centres undefined) | -3.3 | 9.1 | . | . | . | .
COc1ccccc1CN1CCN(S(=O)(=O)c2ccccc2)CC1 | 9.4 | -11.2 | 63.2* | 0.4 | 62.2* | 0.4
Cc1cc(C)nc(N2CCCC(C(=O)NC3CCCC3)C2)n1 (centres undefined) | -8.6 | 10.0 | 21.2 | 0.4 | 58.0* | 0.8
Cc1nnc(SC(C)C(=O)Nc2ccc(S(=O)(=O)N3CCCCCC3)cc2)s1 (centres undefined) | -3.0 | 4.6 | 44.1 | 0.7 | 25.1 | 0.6
C/C(=C\c1ccccc1)C(=O)NC1CCSC1=O (centres undefined) | -4.5 | 5.3 | -0.4 | 0.8 | 21.1 | 1
C=CCc1ccc(OCC(O)CN2CCCCC2)c(OC)c1 (centres undefined) | 2.1 | -1.5 | 2.8 | 0.9 | 7.9 | 1
Cc1ccc(OCC(=O)N/N=C\c2cn(C)c3ccccc23)c([N+](=O)[O-])c1 | 0.8 | 1.9 | -7.2 | 0.8 | 21.5 | 1.1
O=C1c2ccccc2C(Nc2ccc(S(=O)(=O)N3CCOCC3)cc2)N1Cc1ccco1 (centres undefined) | -4.4 | 8.2 | 59.8* | 0.8 | 19.3 | 0.4
COC(=O)C1Cc2c([nH]c3ccccc23)CN1 (centres undefined) | -13.4 | 13.6 | -9.2 | 0.3 | 71.1* | 1.1
COC(=O)c1sc(NC(=O)COc2cccc3ccccc23)nc1C | 7.5 | -4.1 | 33.3 | 0.8 | 19.5 | 0.7
CC(=O)C(Cc1cnc(Cl)s1)(Cc1cnc(Cl)s1)C(C)=O | 6.1 | -4.1 | 10.7 | 0.3 | 68.7* | 0.9
COc1cccc2cc(C(=O)C3=C(O)C(=O)N(Cc4ccco4)C3c3cccnc3)oc12 (centres undefined) | -17.3 | 16.4 | 38.0 | 1 | -0.9 | 0.6
CCCn1nc(NC(=O)CC(C)C)c2cc3ccccc3nc21 | 9.3 | -9.7 | 28.0 | 0.9 | 11.5 | 0.7
O=C(CCN1CCc2ccccc2C1)Nc1ccc(F)cc1 | -2.4 | 0.8 | 20.4 | 0.4 | 61.0* | 0.8
O=C(Nc1ccccc1)OCN1C(=O)c2ccccc2C1=O | 5.3 | -5.6 | -27.1 | 0.8 | 21.4 | 1.3
COc1cccc(NC2=NC3(CCCCC3)N=C(N)N2)c1 | 4.1 | -1.4 | -15.4 | 1.1 | -10.0 | 1.2
OC(c1ccccc1)c1nc2ccccc2s1 (centres undefined) | -7.4 | 6.0 | -10.8 | 0.3 | 65.3* | 1.1
CCOC(=O)C1C(=O)NC(N2CCCCC2)=NC1c1ccco1 (centres undefined) | 3.1 | -0.5 | -10.7 | 1.2 | -22.1 | 1.1
O=C(CSc1oc(-c2cccs2)nc1S(=O)(=O)c1ccccc1)NC1CCCCC1 | 6.8 | -9.3 | 28.0 | 0.8 | 23.5 | 0.7
CC(NC(=O)Cn1cc(C(=O)C2CC2)c2ccccc21)c1ccccc1 (centres undefined) | 4.6 | -5.6 | 30.0 | 0.4 | 59.2* | 0.7
SMILES | sEH inhibitor | sEH act | CYP2C9 inh | CYP2C19 act | CYP2C19 inh | CYP2C9 act
Cc1ccc(S(=O)(=O)Nc2ccc3c(c2)ncn3C(C)(C)C)cc1 | . | . | 79.5* | 0.1 | 91.8* | 0.2
CCC(C)[C@H](Nc1nc(-c2ccccc2)nc2c1oc1ccccc12)C(=O)O (some centres undefined) | 2.8 | 0.7 | 2.3 | 1 | 3.4 | 1
CCn1c(SCC(=O)N2CCCc3ccccc32)nnc1-c1cccs1 | 9.5 | -6.8 | -23.8 | 0.8 | 20.0 | 1.2
COc1ccccc1CNC(=O)CN(C)CC(=O)Nc1cccc(F)c1 | -6.0 | 5.5 | 84.9* | 0.1 | 92.5* | 0.2
CCOc1ccc(NC(=O)CSc2nnc(-c3ccccc3Cl)n2Cc2ccco2)cc1 | -3.5 | 2.1 | 96.4* | 0.1 | 86.1* | 0
CCOC(=O)c1sc(NC(=S)NC(=O)c2ccccc2Cl)c(C(=O)OCC)c1C | -5.9 | 3.9 | 41.3 | 0.8 | 19.2 | 0.6
O=C(Nc1ccncc1)C1(c2ccccc2)CCCC1 | 7.7 | -6.3 | 94.8* | 0 | 100.0* | 0.1
Cc1nnc(N2CCN(c3ccccc3)CC2)c2nn(-c3ccccc3F)c(C)c12 | -9.7 | 8.8 | . | . | . | .
Clc1c(-c2nnc3n2CCCCC3)sc2ccccc12 | . | . | -51.6 | 1 | 4.8 | 1.5
COc1cc(C)ccc1OCCCOc1cc(C)ccc1Cl | -4.7 | 7.6 | . | . | . | .
CCOC(=O)C1CCN(C(=O)COc2ccc(Cl)cc2Cl)CC1 | -1.8 | 3.9 | -40.2 | 0.2 | 79.9* | 1.4
COc1nc(OCCNC(C)=O)nc(N(C)C)n1 | 12.4 | -11.4 | 3.1 | 0.9 | 5.7 | 1
COc1ccc(-n2c(SCc3nnc(-c4ccccc4)o3)nnc2-c2ccccc2)cc1 | -7.9 | 10.1 | 46.7 | 0.5 | 54.0* | 0.5
Cc1ccc(C2(C)NC(=O)N(Cc3c(C)noc3C)C2=O)cc1 (centres undefined) | 14.6 | -14.3 | 12.3 | 0.5 | 52.9* | 0.9
Cc1ccc(C2c3c(oc4cc(C)c(C)cc4c3=O)C(=O)N2CCCN2CCOCC2)cc1 (centres undefined) | . | . | 16.3 | 1 | 0.4 | 0.8
COc1ccc(CCNC(=O)CCN2C(=O)COc3ccc(C)cc32)cc1OC | -12.5 | 13.7 | 19.6 | 0.7 | 31.2 | 0.8
Cn1c(-c2ccc3ccccc3n2)nc2cnccc21 | -1.3 | 0.7 | 53.6* | 0.1 | 88.0* | 0.5
CCc1ccc(NC(=O)CCn2ccnc2C)cc1 | -20.5 | 15.4 | 68.5* | 0.2 | 82.9* | 0.3
Cc1cc(C)c(S(=O)(=O)N2CCN=C2c2ccccc2)cc1C | -3.1 | 5.2 | -47.3 | 0.4 | 59.9* | 1.5
COc1ccc(-n2c(NC(=O)c3ccc(Br)o3)c(C#N)c3nc4ccccc4nc32)cc1 | -9.8 | 10.8 | 78.9* | 1 | 2.4 | 0.2
CNC(=O)c1sccc1SCc1c(Cl)cccc1Cl | -0.6 | -0.5 | 11.7 | 0.6 | 37.6 | 0.9
O=C(Cc1ccccc1)NCCc1cccc(Cl)c1 | 13.1 | -12.6 | 47.5 | 0.3 | 71.4* | 0.5
CCc1cccc2c(=O)c(C(=O)NCCN3CCOCC3)c[nH]c12 | 7.0 | -5.5 | -17.2 | 1.1 | -14.4 | 1.2
Cc1nn(Cc2ccccc2)c(Cl)c1C(=O)OCc1nnc(-c2ccccc2)o1 | 10.8 | -12.0 | 85.7* | 0.1 | 92.1* | 0.1
COc1ccc(C)cc1C(=O)C1CC(C(=O)O)C(C)(C)C1C (centres undefined) | -17.2 | 20.8 | 20.8 | 0.9 | 5.1 | 0.8
CCC(=O)Oc1ccc(C/C(=N\O)c2ccc(O)cc2O)o1 | 4.2 | -1.3 | 96.5* | 0 | 95.6* | 0
